# Experimental data as given in PubChem BioAssay (NCATS).
# Unmarked numbers belong to inactive results. Results filed as inconclusive are left out. Some of the results follow. The source made the active and inactive calls. Unless noted, calls follow the shape of the dose curve; as a rule, active = well fitted curve in the direction sought with a large enough effect; inconclusive = small, poorly fitted or top-dose-only effect, or another doubt; inactive = no such curve, though single readings can be large; an effect the other way counts as inactive or inconclusive.
# Legend:
# [1] = system: HIV-1 nucleocapsid protein NCp7 (binding to TG oligonucleotide); experiment: HIV Nucleocapsid (AID 346; call rule not given here;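 also: potency is read from the fitted curve at half-maximal effect; potency is for inhibitors that block NC binding and lower polarization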); conditions: HIV-1 NC / fluorescein-TGTGTGTG probe, fluorescence polarization
# In short: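 10 nM TG4xF probe with 100 nM nucleocapsid protein in high-salt Hepes pH 7.5 (250mM NaCl) containing 1uM ZnCl2 and reducing agents. Compound inhibition of binding was read as fluorescein polarization after 1 hr at room temperature.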
# [2] = target: Estrogen receptor (Homo sapiens) (UniProt P03372); experiment: qHTS assay for small molecule antagonists of estrogen receptor alpha signaling (AID 588513; active = well fitted curve in the direction sought with a large enough effect in the signal ratio, with a control signal flat, not every such curve was filed as active; the % refers to the signal ratio; also: % is scaled to controls: 0 for no effect and ±100 for the full control effect)
# Estrogen receptor (Homo sapiens), sequence (P03372 whole entry, looked up): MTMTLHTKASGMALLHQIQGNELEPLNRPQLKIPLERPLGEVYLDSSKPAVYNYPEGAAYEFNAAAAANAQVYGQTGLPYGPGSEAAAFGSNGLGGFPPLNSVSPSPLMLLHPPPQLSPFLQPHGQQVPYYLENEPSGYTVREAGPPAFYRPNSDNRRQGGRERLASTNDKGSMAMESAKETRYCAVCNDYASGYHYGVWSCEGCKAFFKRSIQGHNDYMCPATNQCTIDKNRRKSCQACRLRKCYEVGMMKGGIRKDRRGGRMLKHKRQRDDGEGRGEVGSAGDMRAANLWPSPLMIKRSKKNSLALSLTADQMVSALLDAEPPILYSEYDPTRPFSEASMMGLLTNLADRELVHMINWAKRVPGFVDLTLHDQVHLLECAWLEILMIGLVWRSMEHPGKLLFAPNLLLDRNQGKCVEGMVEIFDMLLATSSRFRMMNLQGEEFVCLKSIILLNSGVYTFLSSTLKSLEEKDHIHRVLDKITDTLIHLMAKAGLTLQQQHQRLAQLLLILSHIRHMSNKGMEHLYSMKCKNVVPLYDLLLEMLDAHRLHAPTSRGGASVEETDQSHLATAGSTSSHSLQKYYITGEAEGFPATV
# In short: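 Antagonist mode: inhibition of 0.5 nM 17-beta-estradiol-driven beta-lactamase reporter in HEK 293 ER-alpha-UAS-bla cells, 18 h at 37C, CCF4 readout after 2 h at RT. Normalised to estradiol and DMSO; titration fitted to Hill.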
# [3] = target: Androgen receptor (Homo sapiens) (UniProt P10275); experiment: qHTS assay for small molecule agonists of androgen receptor signaling (AID 588515; active = well fitted curve in the direction sought with a large enough effect in the signal ratio, with a control signal flat; the % refers to the signal ratio; also: % is scaled to controls: 0 for no effect and ±100 for the full control effect); conditions: AR-UAS-bla HEK293, beta-lactamase ratio, agonist 16 h; active compounds read high
# Androgen receptor (Homo sapiens), sequence (P10275 whole entry, looked up): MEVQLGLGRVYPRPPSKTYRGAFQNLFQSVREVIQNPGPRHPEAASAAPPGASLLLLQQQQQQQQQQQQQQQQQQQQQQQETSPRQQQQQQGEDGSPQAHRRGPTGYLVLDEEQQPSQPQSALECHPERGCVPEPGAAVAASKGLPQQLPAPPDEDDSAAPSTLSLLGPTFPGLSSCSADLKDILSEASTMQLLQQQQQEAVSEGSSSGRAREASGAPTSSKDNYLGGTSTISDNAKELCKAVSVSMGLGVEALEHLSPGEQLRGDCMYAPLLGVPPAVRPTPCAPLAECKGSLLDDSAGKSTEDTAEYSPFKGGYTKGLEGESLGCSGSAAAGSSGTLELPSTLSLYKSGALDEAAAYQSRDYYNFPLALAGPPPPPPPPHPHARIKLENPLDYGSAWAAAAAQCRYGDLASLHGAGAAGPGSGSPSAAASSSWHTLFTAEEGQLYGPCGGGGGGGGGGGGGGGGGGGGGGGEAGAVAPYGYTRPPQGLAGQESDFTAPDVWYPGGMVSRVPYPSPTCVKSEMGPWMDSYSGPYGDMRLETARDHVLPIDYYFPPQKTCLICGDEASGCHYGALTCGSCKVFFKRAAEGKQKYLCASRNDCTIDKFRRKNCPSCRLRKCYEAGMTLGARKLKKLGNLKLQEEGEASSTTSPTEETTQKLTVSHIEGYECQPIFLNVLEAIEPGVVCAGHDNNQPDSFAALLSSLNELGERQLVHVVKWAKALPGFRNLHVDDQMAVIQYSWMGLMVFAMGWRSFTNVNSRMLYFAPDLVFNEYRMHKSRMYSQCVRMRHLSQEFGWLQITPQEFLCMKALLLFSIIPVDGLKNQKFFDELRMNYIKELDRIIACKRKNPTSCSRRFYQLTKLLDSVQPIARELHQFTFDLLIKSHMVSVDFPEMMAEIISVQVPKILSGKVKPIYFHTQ
# In short: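 Stimulation of an AR-responsive β-lactamase reporter in GripTite HEK293 cells was measured after 16 h compound exposure at 37 °C, via CCF4 fluorescence after 2 h RT. EC50 from Hill fits, normalized to R1881 at 30 nM.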
# [4] = Counterscreen for APE1 Inhibitors: Fluorescent Dye Displacement Assay (AID 2564);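 also: loss of thiazole orange fluorescence as the dye is displaced from duplex DNA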; also: potency is read from the fitted curve at half-maximal effect
# In short: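 Endpoint fluorescence read at 480 nm excitation / 540 nm emission; DNA-binding compounds lower signal by displacing 250 nM Thiazole Orange from 50 nM dsDNA containing a tetrahydrofuran abasic site, Tris-HCl pH7.5 buffer with NaCl and MgCl2.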
# [5] = target: DNA repair nuclease/redox regulator APEX1 (Homo sapiens) (UniProt P27695); experiment: Confirmation qHTS Assay for Inhibitors of the Human Apurinic/apyrimidinic Endonuclease 1 (APE1) (AID 2572); conditions: purified APE1, fluorogenic abasic-site DNA cleavage; also: potency is read from the fitted curve at half-maximal effect; nearly all actives have a fitted effect of over 30% in size
# DNA repair nuclease/redox regulator APEX1 (Homo sapiens), sequence (P27695 whole entry, looked up): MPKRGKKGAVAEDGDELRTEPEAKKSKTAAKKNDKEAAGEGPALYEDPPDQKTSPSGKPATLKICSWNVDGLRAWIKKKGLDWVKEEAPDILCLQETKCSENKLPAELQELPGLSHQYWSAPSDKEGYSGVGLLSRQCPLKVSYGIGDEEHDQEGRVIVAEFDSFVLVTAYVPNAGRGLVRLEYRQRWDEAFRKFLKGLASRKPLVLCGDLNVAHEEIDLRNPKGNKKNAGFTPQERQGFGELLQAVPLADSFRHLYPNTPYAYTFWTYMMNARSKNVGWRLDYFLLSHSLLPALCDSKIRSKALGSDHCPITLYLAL
# In short: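 Inhibition is measured on a short double-stranded THF-site oligo, 50 nM final, whose incision relieves BHQ-2 quenching of TAMRA. After 15 min enzyme–compound preincubation at RT, three reads a minute apart are taken.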
# [6] = target: Cytochrome P450 3A4 (Homo sapiens) (UniProt P08684); experiment: qHTS Assay for Activators of Cytochrome P450 3A4 (AID 885); also: nearly all actives have a fitted effect of over 65% in size
# Cytochrome P450 3A4 (Homo sapiens), sequence (P08684 whole entry, looked up): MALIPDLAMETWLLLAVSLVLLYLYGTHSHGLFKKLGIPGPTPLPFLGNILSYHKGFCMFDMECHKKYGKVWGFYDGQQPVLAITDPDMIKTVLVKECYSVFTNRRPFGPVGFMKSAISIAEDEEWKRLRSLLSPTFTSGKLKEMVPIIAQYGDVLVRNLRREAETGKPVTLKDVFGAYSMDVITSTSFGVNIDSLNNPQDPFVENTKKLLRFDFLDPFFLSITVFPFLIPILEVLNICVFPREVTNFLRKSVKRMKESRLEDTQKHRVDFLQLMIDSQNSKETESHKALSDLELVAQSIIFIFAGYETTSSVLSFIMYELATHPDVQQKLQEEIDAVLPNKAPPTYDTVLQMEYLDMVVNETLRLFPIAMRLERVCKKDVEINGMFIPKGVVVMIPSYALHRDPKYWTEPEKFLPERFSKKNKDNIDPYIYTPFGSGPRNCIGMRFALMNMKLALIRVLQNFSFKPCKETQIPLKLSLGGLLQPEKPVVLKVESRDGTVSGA
# In short: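 Activators are scored by enhanced luminescence from CYP3A4 conversion of luciferin-PPXE (25uM, equal to KM) to luciferin, after 60 min at RT with an NADPH-regenerating system.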
# [7] = qHTS Assay for Inhibitors of Fructose-1,6-bisphosphate Aldolase from Giardia Lamblia: Giardia lamblia growth inhibition (AID 2785); also: % is scaled to controls: 0 for no effect and ±100 for the full control effect; nearly all actives have a fitted effect of over 70% in size
# In short: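 Whole-parasite growth test: Giardia WB trophozoites in TYI-S-33 (pH 7.0), 100 per well, incubated 48 h at 37C with compound. ATP content was read by ATPlite luminescence.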
# [8] = qHTS Assay for Inhibitors of Fructose-1,6-bisphosphate Aldolase from Giardia Lamblia: Mammalian cellular toxicity (AID 2786);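 also: compound exposure lasted 48 h before reading; % is scaled to controls: 0 for no effect and ±100 for the full control effect; nearly all actives have a fitted effect of over 60% in size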
# In short: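 Mammalian cytotoxicity surrogate: Chinese hamster ovary cells exposed to compound for 48 h at 37 °C. Cellular ATP then measured with ATPlite reagent, 20 min incubation.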
# [9] = target: Fructose-bisphosphate aldolase (Giardia intestinalis (strain ATCC 50803 / WB clone C6)) (UniProt A8B2U2); experiment: qHTS Assay for Inhibitors of Fructose-1,6-bisphosphate Aldolase from Giardia Lamblia: Primary screen confirmation (AID 2787);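 also: aldolase product measured through coupled diaphorase step turning resazurin into fluorescent resorufin; series mostly up to about 58 µM; % is scaled to controls: 0 for no effect and ±100 for the full control effect; nearly all actives have a fitted effect of over 45% in size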
# Fructose-bisphosphate aldolase (Giardia intestinalis (strain ATCC 50803 / WB clone C6)), sequence (A8B2U2 whole entry, looked up): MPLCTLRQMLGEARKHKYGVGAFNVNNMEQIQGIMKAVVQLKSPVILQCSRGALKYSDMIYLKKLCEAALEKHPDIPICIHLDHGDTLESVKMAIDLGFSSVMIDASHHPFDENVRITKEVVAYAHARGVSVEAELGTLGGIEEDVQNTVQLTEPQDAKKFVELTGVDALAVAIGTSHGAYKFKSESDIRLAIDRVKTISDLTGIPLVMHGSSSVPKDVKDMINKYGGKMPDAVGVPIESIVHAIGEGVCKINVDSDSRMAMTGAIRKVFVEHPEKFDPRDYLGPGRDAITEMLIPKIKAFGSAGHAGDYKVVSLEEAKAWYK
# In short: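 FBPA (40 nM in enzyme reagent, with 30 uM ZnCl2) was preincubated 10 min at RT with compound up to 57.5 uM final. Substrate plus coupled detection system was then added, and fluorescence (525/598 nm) was read after 20 min at RT.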
# [10] = target: Fructose-bisphosphate aldolase A (Oryctolagus cuniculus) (UniProt P00883); experiment: qHTS Assay for Inhibitors of Fructose-1,6-bisphosphate Aldolase from Giardia Lamblia: Rabbit FBPA Selectivity (AID 2794); also: % is scaled to controls: 0 for no effect and ±100 for the full control effect; nearly all actives have a fitted effect of over 60% in size
# Fructose-bisphosphate aldolase A (Oryctolagus cuniculus), sequence (P00883 whole entry, looked up): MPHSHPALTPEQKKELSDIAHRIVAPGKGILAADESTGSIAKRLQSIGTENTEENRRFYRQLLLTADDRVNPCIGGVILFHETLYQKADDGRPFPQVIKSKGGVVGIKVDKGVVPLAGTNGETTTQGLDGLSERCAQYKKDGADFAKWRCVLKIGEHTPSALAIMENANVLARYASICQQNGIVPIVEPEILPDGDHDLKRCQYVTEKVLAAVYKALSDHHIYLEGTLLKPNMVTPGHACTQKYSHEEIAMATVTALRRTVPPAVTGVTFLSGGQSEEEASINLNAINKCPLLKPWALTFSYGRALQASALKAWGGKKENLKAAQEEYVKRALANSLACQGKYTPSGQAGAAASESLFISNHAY
# In short: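 Room-temperature coupled fluorescence assay using rabbit aldolase. Steps: coupling enzymes, compound (up to 57.5 uM final), 10 min; substrate plus detection reagent, 20 min; read 525/598 nm.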
# [11] = qHTS Assay for Inhibitors of Fructose-1,6-bisphosphate Aldolase from Giardia Lamblia: Coupling assay counterscreen confirmation (AID 2795); also: % is scaled to controls: 0 for no effect and ±100 for the full control effect; nearly all actives have a fitted effect of over 55% in size
# In short: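 Primary-screen hits were tested against the coupling system alone (GAPDH-based, glyceraldehyde-3-phosphate), without aldolase. Compounds at up to 57.5 uM final were preincubated 10 min at RT with coupling enzymes, then substrate/detection mix (AmpLite Red) was added for 20 min at RT; fluorescence read at 525/598 nm.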
# [12] = target: Endonuclease 4 (Escherichia coli (strain K12)) (UniProt P0A6C1); experiment: Counterscreen for APE1 Inhibitors: qHTS Assay for Inhibitors of Endonuclease IV (AID 2565); also: potency is read from the fitted curve at half-maximal effect
# In short: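 The reaction buffer contained 50 mM Tris-HCl pH 7.5, 50 mM NaCl, 2 mM MgCl2, 1 mM DTT and 0.01% Tween-20. Incision of a 50 nM fluorophore/quencher THF substrate by 2 nM enzyme was measured kinetically.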
# [13] = target: Tyrosyl-DNA phosphodiesterase 1 (Homo sapiens) (UniProt Q9NUW8); experiment: Confirmation Assay for Inhibitors of Tyrosyl-DNA Phosphodiesterase (TDP1) (AID 489007); conditions: recombinant human TDP1 enzymatic activity, dose-response; also: potency is read from the fitted curve at half-maximal effect; nearly all actives have a fitted effect of over 40% in size
# Tyrosyl-DNA phosphodiesterase 1 (Homo sapiens), sequence (Q9NUW8 whole entry, looked up): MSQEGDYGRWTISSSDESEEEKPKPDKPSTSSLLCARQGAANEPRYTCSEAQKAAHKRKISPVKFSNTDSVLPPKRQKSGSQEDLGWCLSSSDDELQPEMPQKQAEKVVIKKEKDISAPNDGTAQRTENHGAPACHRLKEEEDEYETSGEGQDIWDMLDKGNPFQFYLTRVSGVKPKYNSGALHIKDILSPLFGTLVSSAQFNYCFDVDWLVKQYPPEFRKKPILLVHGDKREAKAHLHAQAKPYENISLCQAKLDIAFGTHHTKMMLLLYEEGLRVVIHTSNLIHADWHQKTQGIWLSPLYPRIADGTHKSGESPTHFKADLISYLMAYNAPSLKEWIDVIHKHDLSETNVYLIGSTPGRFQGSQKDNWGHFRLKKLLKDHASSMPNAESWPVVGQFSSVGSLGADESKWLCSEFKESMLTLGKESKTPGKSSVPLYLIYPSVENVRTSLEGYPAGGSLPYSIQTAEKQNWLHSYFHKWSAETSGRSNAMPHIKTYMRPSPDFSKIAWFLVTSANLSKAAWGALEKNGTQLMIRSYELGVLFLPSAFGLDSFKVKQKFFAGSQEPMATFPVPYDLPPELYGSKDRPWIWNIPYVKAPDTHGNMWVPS
# In short: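 AlphaScreen read-out: streptavidin donor and anti-FITC acceptor beads (10 ug/ml) bind intact substrate, so Tdp1 removal of tyrosine-FITC lowers signal. Enzyme 1 nM, substrate 15 nM, 5 min reaction at room temperature after 15 min compound preincubation.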
# [14] = target: DNA repair nuclease/redox regulator APEX1 (Homo sapiens) (UniProt P27695); experiment: qHTS FP-Based Assay for Inhibitors of the Human Apurinic/apyrimidinic Endonuclease 1 (APE1) (AID 2573); also: % is scaled to controls: 0 for no effect and ±100 for the full control effect
# Description: The apurinic/apyrimidinic endonuclease APE1 is the primary mammalian enzyme responsible for the removal of abasic (or AP) sites in DNA and functions centrally in the base excision DNA repair (BER) pathway. […] Thus, targeting APE1 could improve the efficacy of current treatment paradigms by promoting selective sensitization or protection of diseased and normal cells, respectively.
# In order to gain insight into the mode of action of confirmed APE1 inhibitors, we implemented a miniaturized fluorescence polarization assay designed to report on compounds which competitively displace ds-DNA substrate. The fluorescence polarization assay has been implemented in 384- and 1536-well format for binding of TAMRA-labeled double-stranded DNA probe not containing a quencher. The binding of protein to DNA is inhibited by ATA, a general inhibitor of APE1 activity.
# See also related primary fluorogenic assay (AID 2517). […]
# Three uL of enzyme were dispensed to 1536-well Greiner black solid bottom plates. […] The plates were immediately transferred into ViewLux High-throughput CCD imager (Perkin-Elmer) in order to measure the reaction progress in kinetic mode (three reads every 60 seconds) using 525 nm excitation and 598 nm emission fluorescence protocol. The fluorescence intensity difference between the third and the first time points was used to compute reaction progress.
# [15] = target: Lethal(3)malignant brain tumor-like protein 1 (Homo sapiens) (UniProt Q9Y468); experiment: qHTS Assay for the Inhibitors of L3MBTL1: Hit Validation (AID 540279); conditions: L3MBTL1 methyl-lysine binding inhibition, biochemical qHTS; also: potency is read from the fitted curve at half-maximal effect; nearly all actives have a fitted effect of over 70% in size
# Lethal(3)malignant brain tumor-like protein 1 (Homo sapiens), sequence (Q9Y468 whole entry, looked up): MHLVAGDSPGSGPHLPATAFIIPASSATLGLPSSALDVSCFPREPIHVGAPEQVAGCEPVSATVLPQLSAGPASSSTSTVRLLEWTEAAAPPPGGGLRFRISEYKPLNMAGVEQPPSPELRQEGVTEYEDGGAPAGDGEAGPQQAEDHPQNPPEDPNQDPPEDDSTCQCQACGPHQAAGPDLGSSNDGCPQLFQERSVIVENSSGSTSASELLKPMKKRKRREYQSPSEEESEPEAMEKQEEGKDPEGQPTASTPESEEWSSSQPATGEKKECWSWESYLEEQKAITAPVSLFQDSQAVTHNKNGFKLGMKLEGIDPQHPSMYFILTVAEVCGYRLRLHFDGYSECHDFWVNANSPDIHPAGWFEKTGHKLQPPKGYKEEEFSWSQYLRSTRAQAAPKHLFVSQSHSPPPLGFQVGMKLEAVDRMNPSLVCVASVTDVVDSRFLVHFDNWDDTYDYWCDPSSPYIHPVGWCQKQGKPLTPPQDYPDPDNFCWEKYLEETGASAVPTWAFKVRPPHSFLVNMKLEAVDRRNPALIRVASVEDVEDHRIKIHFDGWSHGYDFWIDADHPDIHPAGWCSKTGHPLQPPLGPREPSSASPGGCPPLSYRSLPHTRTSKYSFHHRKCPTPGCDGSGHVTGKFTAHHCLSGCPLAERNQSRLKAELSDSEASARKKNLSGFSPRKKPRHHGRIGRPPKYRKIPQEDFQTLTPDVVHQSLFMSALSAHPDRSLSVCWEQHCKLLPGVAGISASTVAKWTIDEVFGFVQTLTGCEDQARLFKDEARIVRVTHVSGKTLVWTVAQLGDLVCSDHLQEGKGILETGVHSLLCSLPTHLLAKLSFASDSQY
# In short: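 AlphaScreen displacement: 50 nM L3MBTL1 bound to 75 nM biotin-H3K9me1 peptide for 30 min, compound added for 30 min at room temperature, then beads at 10 ug/mL final for 30 min in the dark. Cefsulodin titration served as intraplate control.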
smiles,measurement,setting,value
COc1ccc(NC(=O)N2CCCC3(CCN(C(=O)c4cccc(F)c4)CC3)C2)cc1,Potency,[1],> 20 µM
O=C(c1cccc(F)c1)N1CCC2(CCCN(c3ncccn3)C2)CC1,Potency,[1],> 20 µM
O=C(Nc1cccc(F)c1)N1CCC2(CC1)CCN(C(=O)c1ccco1)CC2,Potency,[1],> 20 µM
N#CCCn1c(=O)cnc2cnc(Oc3cccc(Cl)c3)nc21,Potency,[1],> 20 µM
O=c1c(-c2cc(F)cc(F)c2)nc2cnc(Oc3ccccc3)nc2n1C[C@H]1CCCO1,Potency,[1],> 20 µM
BrCC(Br)(Br)Br,Potency,[2],inactive
same,activation,[3],1.19%
c1ccc(CNc2ncnc3ccc(-c4ccc5c(c4)OCO5)cc23)cc1,Potency,[1],> 20 µM
CC(=O)N1CCC2(CC1)CN(c1ccccn1)C2,Potency,[1],> 20 µM
O=C(OCC1O[C@@H](OC(=O)c2cc(O)c(O)c(O)c2)[C@@H](OC(=O)c2cc(O)c(O)c(O)c2)[C@@H](OC(=O)c2cc(O)c(O)c(O)c2)[C@@H]1OC(=O)c1cc(O)c(O)c(O)c1)c1cc(O)c(O)c(O)c1 (some centres undefined),Potency,[4],3.98 µM (active)
same,Potency,[5],6.3 nM (active)
N#C/C=C/C#N,Potency,[2],inactive
O=C(Oc1ccccc1)N1CCC2(CC1)CCN(c1cccc(-c3ccccc3)c1)CC2,Potency,[1],> 20 µM
CNc1cc(-c2c(C)noc2C)ncn1,Potency,[1],> 20 µM
CN(C)c1ncc2nc(CCc3ccccc3)c(=O)n(Cc3cccs3)c2n1,Potency,[1],> 20 µM
Oc1cc(Cl)c(Cl)c(Cl)c1,Potency,[6],inactive
O=C(c1ccco1)N1CCC2(CCN(Cc3ccccc3)CC2)CC1,Potency,[1],> 20 µM
COc1cccc(Cn2c(=O)c(C)nc3cnc(OCc4ccccc4)nc32)c1,Potency,[1],> 20 µM
CCCCC(=O)N/N=C/c1c(O)n(-c2ccccc2)c(=O)[nH]c1=O,outcome,[7],inactive
same,outcome,[8],inactive
same,outcome,[9],inactive
same,outcome,[10],inactive
same,outcome,[11],inactive
CN(C)C(=O)c1ccc(-c2cncnc2NCc2cccnc2)cc1,Potency,[1],> 20 µM
O=S(=O)(c1ccccc1)N1CCC2(CCCN(c3cccc(-c4ccccc4)c3)C2)CC1,Potency,[1],> 20 µM
O=C(O)c1cc[c]([Sb](=[O])([OH])[OH])cc1[N+](=O)[O-],Potency,[12],10 µM (active)
same,Potency,[5],56.2 nM (active)
same,Potency,[13],2 µM (active)
COCCn1c(=O)c(-c2ccc(OC)cc2)nc2cnc(N3CCOCC3)nc21,Potency,[1],> 20 µM
CN(C)c1ccc(-c2nc(NCc3cccnc3)c3ccccc3n2)cc1,Potency,[1],> 20 µM
COc1cccc(Nc2ncc3ncc(=O)n(C4CC4)c3n2)c1,Potency,[1],> 4 µM
Nc1ccc(-c2ccc(N)c(Cl)c2)cc1Cl,Potency,[6],inactive
CN(C)c1ncc2nc(-c3cccs3)c(=O)n(CCC#N)c2n1,Potency,[1],0.319 µM (active)
Oc1cc(Cl)c(Cl)c(Cl)c1Cl,Potency,[6],inactive
Cc1c(C(=O)O)cccc1-n1c(C)cc(/C=C2\C(=O)NC(=O)N(c3ccc4c(c3)OCO4)C2=O)c1C,Potency,[4],inactive
same,Potency,[12],inactive
same,Potency,[5],12600 nM (active)
same,outcome,[14],inactive
same,Potency,[15],1.68 µM (active)
